This note sets out measurements from PubChem BioAssay (NCI).

About 83,000 compounds went through this panel and 20% of them were active in at least one assay; those are over-represented in the sample as a whole.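 Percent growth is the endpoint: 0 to 100 indicates growth inhibition (40 means 60% inhibition), 0 means no net growth, and negative values indicate cell death.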 Values without a mark were called inactive. The source made the active and inactive calls. The calls were made as follows: active = growth percent below 10; inactive = the rest.

Holding throughout (test): NCI-60 one-dose screen, 48 h (100 = growth as untreated, 0 = no growth, -100 = all killed)
Common to all, as to conditions: 10 µM unless noted

Experiment [1] concerns SK-MEL-2 melanoma.
Experiment [2] has as its system EKVX NSCLC.
Experiment [3] relates to SN12C renal.
Experiment [4] deals with UO-31 renal.
The test system of experiment [5] is TK-10 renal.
Experiment [6] concerns ACHN renal.
Experiment [7] has as its system CAKI-1 renal.
For experiment [8], the system named is A498 renal.
In experiment [9] the test system is MOLT-4 leukemia.
In experiment [10] the test system is SR leukemia.
The subject of experiment [11] is RPMI-8226 leukemia.
Experiment [12] relates to OVCAR-5 ovarian.
Experiment [13] deals with OVCAR-4 ovarian.
Experiment [14] relates to SK-OV-3 ovarian.
Experiment [15] concerns IGROV1 ovarian.
Experiment [16] deals with OVCAR-3 ovarian.
Experiment [17] deals with HS 578T breast.
The test system of experiment [18] is NCI/ADR-RES ovarian.
Experiment [19] has as its system OVCAR-8 ovarian.
Experiment [20] concerns CCRF-CEM leukemia.

In the case of `CC(=O)c1ccc(NCC(=O)Nc2ccccn2)cc1`, the growth is 105% in experiment [1]; 101% in [2]; 106% in [3]; 86.4% in [4]; 146% in [5]; 103% in experiment [6]. In addition, the growth in [7] is 87.9%; in experiment [8] it was 104%; in experiment [9], 100%; in experiment [10], 108%; in [11], 113%; in [12], 109%. For the same molecule, the growth in experiment [13] is 98.9%; in [14] it was 97%; in experiment [15], 94.8%; in [16], 117%; in experiment [17], 106%; in experiment [18], 105%.
Regarding `Cc1ccc2nc(NC(=O)CSc3nc(-c4ccccc4)c(C#N)c(=O)n3Cc3ccccc3)sc2c1`, the growth in experiment [1] was 85.7%; in [2] it was 90.2%; in experiment [3], 92%; in experiment [4] it was 67.4%; in experiment [5] it was 119%; in experiment [6], 92.6%. The growth is 69% in [7]; 85.7% in [8]; 44.5% in experiment [10]; 67.8% in [11]; 93% in [19]; 108% in experiment [12]. The growth in experiment [13] was 92.8%; in [14], 82.1%; in experiment [15], 78%; in experiment [16], 58.5%; in experiment [17], 78.2%; in experiment [18], 92.2%.
`C[n+]1cccc(CC(=O)NO)c1`: the growth in experiment [1] was 100%; in experiment [2], 102%; in [3], 94.7%; in [4], 97.3%; in experiment [5] it was 94.8%; in experiment [6], 98.4%. Besides, the growth in experiment [7] was 104%; in experiment [8], 115%; in [10] it was 98.4%; in experiment [19], 95.3%; in experiment [12], 110%; in experiment [13], 106%. The growth is 90.9% in [14]; 101% in experiment [15]; 110% in [16]; 101% in experiment [17]; 105% in experiment [18].
For `O=C1CCc2c(sc3[nH]c(=S)n(-c4ccc(OC(F)(F)F)cc4)c(=O)c23)C1`, the growth is 58.5% in experiment [1]; 56.7% in experiment [2]; 31.4% in [3]; 44.4% in [4]; 104% in experiment [5]; 83.6% in experiment [7]. The growth in experiment [8] is 107%; in [9], 47.3%; in [10] it was 35.8%; in [11], -21.7% (active); in [19], 53.6%; in [12], 55.7%. Further, the growth was 17.1% in experiment [13]; 104% in [14]; 55.6% in experiment [15]; 13.2% in experiment [16]; 37.1% in experiment [17]; 12.5% in experiment [18].
In the case of `CN1CCN(CC(=O)Nc2nc(-c3cccc(NS(=O)(=O)c4cccc5c(N(C)C)cccc45)c3)cs2)CC1`, the growth in [1] is 94.3%; in experiment [2], 66.4%; in experiment [3], 69.7%; in experiment [4], 58.3%; in experiment [5], 100%; in experiment [7], 67.9%. The growth in [8] was 96.8%; in experiment [9], 46.2%; in [10], 11.5%; in experiment [11] it was 24.2%; in experiment [19], 87.9%; in [12], 86.6%. In addition, the growth in experiment [13] is 61.2%; in [14], 93.1%; in experiment [15], 86.6%; in experiment [16], 74.4%; in experiment [17], 75%; in [18], 87.3%.
Regarding `COc1ccc(-c2nc3c(N)c(CO)c(C)nc3o2)cc1`, the growth in experiment [1] was 105%; in [2], 95.7%; in experiment [3], 106%; in [4] it was 88.7%; in [5] it was 85%; in experiment [7], 97%. The growth in experiment [8] was -10.8% (active); in experiment [9], 96.3%; in [10] it was 100%; in experiment [19], 110%; in experiment [12] it was 85.1%; in experiment [13] it was 104%. The growth was 106% in experiment [14]; 86.9% in experiment [15]; 103% in experiment [16]; 105% in [17]; 89.7% in experiment [18].
For `NC(=N\N=C/c1ccccc1[N+](=O)[O-])/C(N)=N\N=C/c1ccccc1[N+](=O)[O-]`, the growth in experiment [1] was 98.4%; in experiment [2], 98.5%; in [3], 108%; in experiment [4], 116%; in [5] it was 99.6%; in [7], 95.2%. Besides, the growth in [8] was 85.9%; in experiment [9] it was 113%; in experiment [10] it was 107%; in [11], 88.2%; in experiment [19], 109%; in [12], 109%. In addition, the growth was 111% in experiment [13]; 102% in [14]; 136% in experiment [15]; 100% in experiment [17]; 114% in experiment [18].
As for `O=C(O)C1CCC(=O)N1C(=O)OCc1ccccc1` (stereo not given), the growth in experiment [1] was 103%; in experiment [2], 97.8%; in [3], 90.1%; in experiment [4], 88.7%; in experiment [5] it was 88.7%; in [7] it was 83.4%. The growth in experiment [8] was 123%; in [20], 102%; in [10] it was 89.4%; in experiment [11], 88.8%; in [19] it was 96.3%; in experiment [12], 92.6%. The growth is 109% in [14]; 110% in [15]; 118% in experiment [16]; 136% in [17]; 98.4% in [18].
